In PubChem BioAssay (EPA / NIEHS) one finds outcome and AC50 data, which are given here for three compounds.

What all share (settings): mRNA level, 48 h; actives raise or lower the signal
Read-out in assay [1]: Bcl-2 (BAX) gene, BAX (gene 581)
Kind of assay: LTEA_HepaRG_BAX: Life Technologies and Expression Analysis (LTEA) Assay for Bcl-2 (BAX) gene using HepaRG (AID 2283470). An outline of the steps: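 HepaRG (human liver), 48 h exposure, duplicate wells. 8-pt curve, half-log from 100 uM, 0.5% DMSO. BAX transcript by TaqMan qRT-PCR; ACTB/GAPDH/POLR2A normalization; gain or loss vs DMSO baseline.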

Read-out in assay [2]: adenosine kinase (ADK) gene, ADK (gene 132)
Kind of assay: LTEA_HepaRG_ADK: Life Technologies and Expression Analysis (LTEA) Assay for adenosine kinase (ADK) gene using HepaRG (AID 2283471). An outline of the steps: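 ADK expression quantified by qRT-PCR, normalised to three housekeeping genes, after 48 h exposure of HepaRG cells to eight concentrations (top 100 uM, half-log steps, duplicate, 0.5% DMSO). Up- or down-regulation fitted relative to vehicle.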

Read-out in assay [3]: Alpha-fetoprotein (AFP) gene, AFP (gene 174)
Kind of assay: LTEA_HepaRG_AFP: Life Technologies and Expression Analysis (LTEA) Assay for Alpha-fetoprotein (AFP) gene using HepaRG (AID 2283472). An outline of the steps: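 HepaRG, single lot; 48 h post-plating -> serum-free induction medium; cpd 8-pt, 100 uM top, half-log, 0.5% DMSO, duplicate, 48 h. RNA -> qRT-PCR AFP, norm ACTB/GAPDH/POLR2A. Bidirectional fit vs DMSO.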

Read-out in assay [4]: Apolipoprotein A-V (APOA5) gene, APOA5 (gene 116519)
In words: LTEA_HepaRG_APOA5: Life Technologies and Expression Analysis (LTEA) Assay for Apolipoprotein A-V (APOA5) gene using HepaRG (AID 2283474). In a few lines:
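Differentiated HepaRG cells in serum-free induction medium, exposed 48 h in duplicate to eight half-log concentrations topping at 100 uM (0.5% DMSO). APOA5 mRNA by Fluidigm TaqMan qRT-PCR, normalized to ACTB, GAPDH and POLR2A; bidirectional fit versus DMSO.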

Read-out in assay [5]: Apoptosis regulator Bcl-2 (Homo sapiens) (UniProt P10415)
Kind of assay: LTEA_HepaRG_BCL2: Life Technologies and Expression Analysis (LTEA) Assay for Bcl-2 gene using HepaRG (AID 2283475). An outline of the steps: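 HepaRG, plated 48 h then switched to serum-free induction medium; dosed 48 h, 8 conc. (max 100 uM, half-log steps), duplicate, 0.5% DMSO. Lysis in RLT, RNA isolated, TaqMan qRT-PCR for BCL2; ACTB/GAPDH/POLR2A normalisation; bidirectional fit vs DMSO.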

Read-out in assay [6]: Bcl-2 (BID) gene, BID (gene 637)
In words: LTEA_HepaRG_BID: Life Technologies and Expression Analysis (LTEA) Assay for Bcl-2 (BID) gene using HepaRG (AID 2283476). An outline of the steps: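 Transcript levels of BID, measured by qRT-PCR and normalized to three housekeeping genes, were fitted bidirectionally against DMSO controls. Cells were HepaRG, dosed 48 h at up to 100 uM.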

Read-out in the next assay: Caspase-3 (Homo sapiens) (UniProt P42574)
Kind of assay: LTEA_HepaRG_CASP3: Life Technologies and Expression Analysis (LTEA) Assay for cysteine-aspartic acid protease (CASP3) using HepaRG (AID 2283477). In a few lines: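 Differentiated HepaRG cells, plated 48 h, were treated in duplicate in serum-free induction medium for 48 h with eight half-log concentrations up to 100 uM in 0.5% DMSO. CASP3 mRNA measured by qRT-PCR, normalized to ACTB, GAPDH, POLR2A.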

Read-out in assay [7]: Cytochrome P450 (CYP1A2), CYP1A2 (gene 1544)
In words: LTEA_HepaRG_CYP1A2: Life Technologies and Expression Analysis (LTEA) Assay for Cytochrome P450 (CYP1A2) using HepaRG (AID 2283479). In a few lines: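 Differentiated human HepaRG cells in serum-free induction medium exposed 48 hours in duplicate to 8 half-log concentrations from 100 uM, 0.5% DMSO. CYP1A2 mRNA quantified by qRT-PCR, normalized to ACTB, GAPDH and POLR2A; bidirectional fitting versus DMSO.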

Read-out in assay [8]: cysteine-aspartic acid protease (CASP8), CASP8 (gene 841)
In words: LTEA_HepaRG_CASP8: Life Technologies and Expression Analysis (LTEA) Assay for cysteine-aspartic acid protease (CASP8) using HepaRG (AID 2283480). An outline of the steps:
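Differentiated HepaRG cells in serum-free induction medium, 48 h exposure, eight-point half-log series from 100 uM in 0.5% DMSO, duplicates. CASP8 mRNA by qRT-PCR, normalized to ACTB, GAPDH, POLR2A; bidirectional fit versus DMSO.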

Read-out in assay [9]: Cytochrome P450 (CYP2B6), CYP2B6 (gene 1555)
Kind of assay: LTEA_HepaRG_CYP2B6: Life Technologies and Expression Analysis (LTEA) Assay for Cytochrome P450 (CYP2B6) using HepaRG (AID 2283481). An outline of the steps:
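Differentiated human HepaRG cells in serum-free induction medium, dosed in duplicate for 48 h over 8 half-log concentrations topping at 100 uM (0.5% DMSO). CYP2B6 mRNA measured by TaqMan qRT-PCR, normalized to ACTB, GAPDH, POLR2A; bidirectional fit versus DMSO.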

Read-out in assay [10]: Cytochrome P450 2C19 (Homo sapiens) (UniProt P33261)
Kind of assay: LTEA_HepaRG_CYP2C19: Life Technologies and Expression Analysis (LTEA) Assay for CYP2C19 using HepaRG (AID 2283482). In a few lines: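 Differentiated HepaRG cells in serum-free induction medium exposed 48 h in duplicate, 8 concentrations from 100 uM by half-log steps in 0.5% DMSO. CYP2C19 mRNA measured by TaqMan qRT-PCR, normalized to ACTB, GAPDH, POLR2A. Bidirectional fit versus DMSO.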

Read-out in the next assay: CYP2C8 (gene 1558)
In words: LTEA_HepaRG_CYP2C8: Life Technologies and Expression Analysis (LTEA) Assay for CYP2C8 using HepaRG (AID 2283483). In a few lines: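 Differentiated HepaRG cells in serum-free induction medium exposed 48 h in duplicate to 8 half-log concentrations from 100 uM in 0.5% DMSO. CYP2C8 mRNA by qRT-PCR normalized to ACTB, GAPDH, POLR2A; bidirectional fit versus DMSO.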

Read-out in the next assay: CYP2C9 (gene 1559)
In words: LTEA_HepaRG_CYP2C9: Life Technologies and Expression Analysis (LTEA) Assay for CYP2C9 using HepaRG (AID 2283484). An outline of the steps:
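Differentiated human HepaRG cells in serum-free induction medium were exposed 48 h to chemicals in 8-point half-log series from 100 uM (0.5% DMSO), in duplicate. CYP2C9 mRNA was measured by qRT-PCR, normalized to ACTB/GAPDH/POLR2A, with bidirectional fitting versus DMSO.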

Read-out in another assay: CYP2E1 (gene 1571)
In words: LTEA_HepaRG_CYP2E1: Life Technologies and Expression Analysis (LTEA) Assay for CYP2E1 using HepaRG (AID 2283485). In a few lines:
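Human liver line HepaRG, plated 48 h, then serum-free induction medium + chemical x 48 h; 8-pt CRC from 100 uM, half-log, 0.5% DMSO, n=2. Readout: CYP2E1 mRNA qRT-PCR vs ACTB/GAPDH/POLR2A; bidirectional fit vs DMSO.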

Read-out in the next assay: CYP4A11 (gene 1579)
In words: LTEA_HepaRG_CYP4A11: Life Technologies and Expression Analysis (LTEA) Assay for CYP4A11 using HepaRG (AID 2283486). In a few lines: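 Differentiated HepaRG cells, 48 h after plating, exposed in duplicate for 48 h to 8 half-log concentrations up to 100 uM in 0.5% DMSO in serum-free induction medium. CYP4A11 mRNA measured by TaqMan qRT-PCR, normalized to ACTB, GAPDH and POLR2A.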

Read-out in assay [11]: DNA damage-inducible transcript 3 (DDIT3), DDIT3 (gene 1649)
In words: LTEA_HepaRG_DDIT3: Life Technologies and Expression Analysis (LTEA) Assay for DNA damage-inducible transcript 3 (DDIT3) using HepaRG (AID 2283488). An outline of the steps: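 HepaRG plated 48 h, switched to serum-free induction medium, dosed 48 h (100 uM top, half-log, 8 pts, 0.5% DMSO, n=2); RNA isolated; DDIT3 by qRT-PCR; bidirectional curve fit vs DMSO.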

Read-out in assay [12]: Pro-epidermal growth factor (Homo sapiens) (UniProt P01133)
In words: LTEA_HepaRG_EGF: Life Technologies and Expression Analysis (LTEA) Assay for Epidermal growth factor (EGF) using HepaRG (AID 2283489). An outline of the steps: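 HepaRG cells (~100,000/well, 48 h pre-culture) exposed in duplicate for 48 h in serum-free induction medium to 8 half-log concentrations up to 100 uM in 0.5% DMSO. EGF mRNA by qRT-PCR, normalized to ACTB/GAPDH/POLR2A; bidirectional fit versus DMSO.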

Read-out in assay [13]: Cytochrome P450 (CYP24A1), CYP24A1 (gene 1591)
Kind of assay: LTEA_HepaRG_CYP24A1: Life Technologies and Expression Analysis (LTEA) Assay for Cytochrome P450 (CYP24A1) using HepaRG (AID 2283478). An outline of the steps:
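HepaRG cells plated 48 h, then exposed in duplicate in serum-free induction medium for 48 h to 8-point half-log series from 100 uM in 0.5% DMSO. CYP24A1 mRNA by Fluidigm qRT-PCR, normalized to ACTB, GAPDH, POLR2A; bidirectional fit versus DMSO.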

Read-out in assay [14]: Cytochrome P450 3A4 (Homo sapiens) (UniProt P08684)
In words: LTEA_HepaRG_CYP3A4: Life Technologies and Expression Analysis (LTEA) Assay for CYP3A4 using HepaRG (AID 2283487). In a few lines:
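Differentiated HepaRG cells, plated 48 h, then dosed 48 h in serum-free induction medium with 0.5% DMSO, 8 half-log concentrations up to 100 uM, duplicate. CYP3A4 mRNA by qRT-PCR, normalized to ACTB/GAPDH/POLR2A; bidirectional fit versus DMSO.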

The source made the active and inactive calls. Rule for the calls: active = hit-call score of the fitted dose curve at least 0.9, where 1 is the maximum; inactive = score below 0.9.

Sequence of Caspase-3 (Homo sapiens) (P42574 whole entry, looked up): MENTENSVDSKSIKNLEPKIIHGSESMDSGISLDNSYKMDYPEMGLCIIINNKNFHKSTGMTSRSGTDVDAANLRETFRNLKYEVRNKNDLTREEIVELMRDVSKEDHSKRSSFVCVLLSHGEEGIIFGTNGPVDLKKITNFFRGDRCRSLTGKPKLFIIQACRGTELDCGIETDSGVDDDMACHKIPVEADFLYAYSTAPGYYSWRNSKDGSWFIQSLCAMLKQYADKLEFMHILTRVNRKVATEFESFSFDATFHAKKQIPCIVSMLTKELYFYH
Sequence of Apoptosis regulator Bcl-2 (Homo sapiens) (P10415 whole entry, looked up): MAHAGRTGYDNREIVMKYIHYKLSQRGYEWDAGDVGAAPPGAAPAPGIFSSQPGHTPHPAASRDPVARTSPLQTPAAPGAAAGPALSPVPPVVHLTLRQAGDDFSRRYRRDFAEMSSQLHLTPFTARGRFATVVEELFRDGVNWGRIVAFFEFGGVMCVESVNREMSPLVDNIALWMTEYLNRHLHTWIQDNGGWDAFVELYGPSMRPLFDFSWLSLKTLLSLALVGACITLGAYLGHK
Sequence of Cytochrome P450 2C19 (Homo sapiens) (P33261 whole entry, looked up): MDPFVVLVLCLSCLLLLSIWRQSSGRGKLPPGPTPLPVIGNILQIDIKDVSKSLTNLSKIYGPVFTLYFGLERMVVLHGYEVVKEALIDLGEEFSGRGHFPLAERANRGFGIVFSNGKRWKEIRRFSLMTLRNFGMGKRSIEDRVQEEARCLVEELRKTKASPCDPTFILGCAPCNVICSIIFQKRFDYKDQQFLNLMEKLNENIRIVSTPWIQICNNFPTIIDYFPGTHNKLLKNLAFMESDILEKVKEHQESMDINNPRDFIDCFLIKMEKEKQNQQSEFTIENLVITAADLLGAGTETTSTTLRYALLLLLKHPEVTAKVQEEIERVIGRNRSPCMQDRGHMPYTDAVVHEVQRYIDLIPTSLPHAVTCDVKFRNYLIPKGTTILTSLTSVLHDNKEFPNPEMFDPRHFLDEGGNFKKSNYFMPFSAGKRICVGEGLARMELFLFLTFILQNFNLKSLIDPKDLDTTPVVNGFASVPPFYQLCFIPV
Sequence of Cytochrome P450 3A4 (Homo sapiens) (P08684 whole entry, looked up): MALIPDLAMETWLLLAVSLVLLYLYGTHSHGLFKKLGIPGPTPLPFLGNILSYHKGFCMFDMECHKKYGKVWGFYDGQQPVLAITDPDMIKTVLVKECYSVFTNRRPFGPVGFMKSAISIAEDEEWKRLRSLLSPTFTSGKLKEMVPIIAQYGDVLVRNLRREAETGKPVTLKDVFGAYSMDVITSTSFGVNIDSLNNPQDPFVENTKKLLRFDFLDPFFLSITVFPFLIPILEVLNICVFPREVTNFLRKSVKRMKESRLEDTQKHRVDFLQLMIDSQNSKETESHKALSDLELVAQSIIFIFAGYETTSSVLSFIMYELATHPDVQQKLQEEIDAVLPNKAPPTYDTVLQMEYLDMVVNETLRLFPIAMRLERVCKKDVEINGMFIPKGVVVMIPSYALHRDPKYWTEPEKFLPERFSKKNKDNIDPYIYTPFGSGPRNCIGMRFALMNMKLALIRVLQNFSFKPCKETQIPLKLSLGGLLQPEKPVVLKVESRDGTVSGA

The AC50 is the concentration at which the activity in the assay is half-maximal. Regarding `COc1cccc([C@H](O)C2CCN(CCc3ccc(F)cc3)CC2)c1OC`, the call in assay [1], in assay [2], in assay [3], in assay [4], in assay [5] and in assay [6] was inactive. Besides, the compound was called inactive (with Caspase-3 (Homo sapiens); in [8]; with CYP2C8 (gene 1558); with CYP2C9 (gene 1559); with CYP4A11 (gene 1579); in [12]). In addition, the AC50 in assay [7] was 58.9 µM (active); in [9], 13.9 µM (active); in [10], 50 µM (active); with CYP2E1 (gene 1571) it was 16.7 µM (active); in assay [11] it was 70.5 µM (active).

For the compound `CCOC(=O)O[C@H](C)OC(=O)c1ccc2c(c1)cc(C(=O)NC1CCN(C(C)C)CC1)n2Cc1cc(-c2ccc(Cl)s2)on1`, the compound was classed as inactive in assay [1], in assay [2], in assay [3], in [4], in assay [5] and in assay [6]. Also, the compound was classed as inactive (in the assay with Caspase-3 (Homo sapiens); in assay [8]; in [9]; in assay [10]; with CYP2C8 (gene 1558); in the assay with CYP2C9 (gene 1559)). Also, the result (with CYP2E1 (gene 1571); in assay [11]; in [12]) was inactive. For the same compound, the figures for the AC50 (in assay [7]; with CYP4A11 (gene 1579)) were 69.7 µM (active) and 47.2 µM (active), respectively.

For `Oc1ccccc1`, the outcome (in assay [1]; in assay [2]; in [3]; in assay [5]; in assay [6]; with Caspase-3 (Homo sapiens)) was inactive. Further, the compound was called inactive (in assay [13]; in [7]; in [8]; in [9]; in assay [10]; in the assay with CYP2C8 (gene 1558)). In addition, the compound was called inactive (with CYP2C9 (gene 1559); with CYP2E1 (gene 1571); with CYP4A11 (gene 1579); in assay [14]; in assay [11]; in assay [12]).
